PubChem BioAssay AID1048 (The Scripps Research Institute Molecular Screening Center, 2008)
Among all 99,000 compounds or so, about 390 (0.39%) were called active. The sample as a whole holds a higher share of actives than the screen did. Unmarked numbers belong to inactive results. Cut-off read from the data, not from the text of the source: active = TR-FRET ratio above about 2000; inactive = the rest.

Assay: signal artefacts in PPARgamma/SRC-3 readout – biochemical, TR-FRET ratio, artefact control for PPARgamma SRC-3 recruitment agonists (AID 1048)
Conditions: TR-FRET artefact counter-screen, PPARgamma/SRC-3 format; at 8 µM; stronger effect = higher value

Structure (SMILES) | TR-FRET ratio
COc1cc(-n2c(=S)[nH]c3ccc(C)cc3c2=O)c(Cl)cc1Cl | 2500 (active)
Cc1cccc(-n2c(O)c(/C=N/N3CCOCC3)c(=O)[nH]c2=S)c1 | 1680
Cc1ccccc1N1C(=O)NC(=O)/C(=C\c2cc(C)n(C)c2C)C1=O | 1530
O=C(Cc1ccccc1)N1CCN(C2CCCCCC2)CC1 | 1380
O=C(CCNS(=O)(=O)c1ccccc1)Nc1ccc(Cl)cc1C(=O)c1ccccc1 | 1450
